# The whole screen tested about 360,000 compounds, of which about 3,700 (1%) were called active. The entries come from a sample that favours actives as a whole. A number with no mark means an inactive call. Cut-off read from the data, not from the text of the source: active = activation above about 30%; inactive = the rest.
# Target: D(1A) dopamine receptor (Homo sapiens) (UniProt P21728)
# Test: Allosteric Agonists of the Human D1 Dopamine Receptor: qHTS; note: 0% is about no effect
# Conditions: HEK293 T-REx D1 cells, calcium flux, agonist mode; at 2 µM; stronger effect = higher value
# Outline: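 Agonism was scored from calcium flux recorded over 180 s (1 read/s) after pintool compound addition, following a 10-cycle baseline. Cells were inducible force-coupled HEK293 TREx D1, plated overnight at 30 C and loaded with no-wash calcium dye.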
# Chain of D(1A) dopamine receptor (Homo sapiens) (P21728 whole entry, looked up): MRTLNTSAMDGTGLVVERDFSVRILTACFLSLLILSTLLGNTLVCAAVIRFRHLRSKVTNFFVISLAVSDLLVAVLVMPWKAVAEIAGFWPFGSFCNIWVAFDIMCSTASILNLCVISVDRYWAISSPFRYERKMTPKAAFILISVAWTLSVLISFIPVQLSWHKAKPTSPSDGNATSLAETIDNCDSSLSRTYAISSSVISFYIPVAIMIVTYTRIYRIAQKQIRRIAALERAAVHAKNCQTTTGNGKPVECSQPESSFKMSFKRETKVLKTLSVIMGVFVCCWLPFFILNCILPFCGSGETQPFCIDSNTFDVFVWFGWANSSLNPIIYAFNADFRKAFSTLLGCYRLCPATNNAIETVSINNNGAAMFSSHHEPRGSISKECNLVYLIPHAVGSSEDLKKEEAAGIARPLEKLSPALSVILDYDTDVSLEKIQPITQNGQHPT
row,SMILES,activation
1,COc1ccc(CCNC(=O)CCCCn2c(=O)c3ccccc3n(Cc3ccccc3C)c2=O)cc1OC,13.8%
2,CSc1ccccc1-c1nnc(NC(=O)c2ccc3c(c2)OCCO3)o1,0.0799%
3,O=C(Cc1nc2ccccc2[nH]c1=O)c1ccc(Cl)cc1,69.4% (active)
4,COc1cccc(CNCc2c(C(=O)O)n(Cc3ccc(C)cc3)c3cc(C)ccc23)c1OC,0.928%
5,CCOc1ccc(C(O)Cn2c(=N)n(CCN3CCCCC3)c3ccccc32)cc1 (centres undefined),0.859%
6,Cc1ccc(-c2cc(N)n(Cc3cccc(Cl)c3)n2)cc1,-0.135%
7,CC/C(=N\NC(=S)NC(C)C)c1ccc(OC(F)F)cc1,0.526%
8,CCCc1nc2c(c(=O)c3ccccc3n2C)c(=O)n1C1CCCCCC1,190% (active)
9,Cc1cc(C)c2sc(NC(=O)c3ccc(S(=O)(=O)N4CCCC4)cc3)nc2c1,-0.497%
10,Cc1nc(C(=O)Nc2ccc(Cl)cc2)sc1C1(C)CC(c2ccccc2)=NO1 (centres undefined),6.69%
11,N=C(N)SCc1cccc2ccccc12,47.6% (active)
12,NC(=O)C1=C[C@H](c2csc3ccccc23)C[C@H](OCc2ccc(CO)cc2)O1,203% (active)
13,COCCNC(=O)c1ccc2c(c1)N(Cc1cccc(Cl)c1)C(=O)c1ccccc1S2(=O)=O,4.3%
14,CCCCC(=O)OC1=CN(Cc2ccccc2)S(=O)(=O)c2ccccc21,43.4% (active)
15,COc1ccc(-n2c(=O)c3sc4ccccc4c3n(CC(=O)Nc3cccc(C)c3)c2=O)cc1,8.8%
16,CCOC(=O)/C(C#N)=C/c1ccc(N2CCN(Cc3ccccc3)CC2)cc1,46.5% (active)
17,N#C/C=C(/c1ccc(F)cc1)N1CCOCC1,5.96%
18,Cc1ccc(OCCNC(=O)CCNS(=O)(=O)c2ccc(Br)cc2)cc1,74% (active)
19,N#Cc1nc(Nc2cccc(Cl)c2)nc(NC2CCCC2)n1,4.33%
20,CCCCC(=O)NNC(=S)NC(=O)C(c1ccccc1)c1ccccc1,179% (active)
21,Cc1cc(C)cc(NC(=O)N(C)Cc2ccccc2)c1,2.04%
22,O=S(=O)(c1ccc2c(c1)OCCCO2)N1CCN(S(=O)(=O)c2c(F)cccc2F)CC1,7.42%

row,SMILES,activation
1,CCC(NC(=O)c1cc(COc2ccc(F)c(F)c2)on1)c1ccncc1 (centres undefined),24.1%
2,C=CCOc1cccc(C2C(C(=O)c3ccc(C)o3)=C(O)C(=O)N2c2nnc(C)s2)c1 (centres undefined),29.7%
3,O=C(c1cccnc1)N1CCN(S(=O)(=O)c2cccs2)CC1,1.36%
4,CC(C)(C)c1ccc(Oc2ccc(N)cc2)cc1,5.93%
5,COc1cc(NS(=O)(=O)c2cccs2)cc(OC)c1,-0.545%
6,O=C(O)CCS(=O)(=O)c1ccc(-c2ccccc2)cc1,-0.731%
7,O=C(CSc1ncc(CO)n1Cc1ccc(F)cc1)NCc1ccco1,1.99%
8,Cn1c(=O)c2c(n3c4ccccc4nc13)NC(=O)CC2c1cccc(Cl)c1 (centres undefined),3.64%
9,CN(C(=O)CN(CCO)CC(=O)N(C)C(C)(C)Cc1ccccc1)C(C)(C)Cc1ccccc1,40.5% (active)
10,CC(NC(=S)Nc1ccc(S(N)(=O)=O)cc1)c1ccc2c(c1)OCO2 (centres undefined),3.07%
11,Cc1ccc(S(=O)(=O)NCCNC(C)c2ccc(Br)cc2)cc1 (centres undefined),6.77%
12,Cc1cc(C(F)(F)F)c(C#N)c(SCC(=O)NC2CC2)n1,2.38%
13,CCOc1cccc(CC(=O)N2CCc3c([nH]c4ccccc34)C2c2ccc(F)cc2)c1OCC (centres undefined),2.49%
14,CCCOc1ccc(-c2cccc(NS(=O)(=O)c3ccccc3)c2)nn1,-0.134%
15,CCOc1ccccc1NC(=O)Cn1c(=O)n(Cc2ccco2)c(=O)c2sc3ccccc3c21,0.44%
16,COc1ccc(NC(=O)c2ccco2)cc1NC(=O)COc1ccc(C)c(C)c1,-1.09%
17,CCn1cc(CN2CCC(C(=O)Nc3cccc(-c4cccc(Cl)c4)c3)CC2)cn1,10.6%
18,Cc1ccc(Nc2c(-c3ccc(C)cc3)nc3cnccn23)cc1,3.9%
19,c1ccc(-n2nnnc2NC2CCCCCC2)cc1,112% (active)
20,CCCn1c(=N)n(CC(O)COc2ccccc2OC)c2ccccc21 (centres undefined),-0.594%
21,Cc1ccc2nc(N3CCN(c4cccc(Cl)c4)CC3)c3nnnn3c2c1,0.249%
22,O=C(NNC(=S)NC(=O)c1cn(-c2ccccc2)nc1-c1ccccc1)c1ccncc1,6.27%

# Source: PubChem BioAssay AID504660 (National Center for Advancing Translational Sciences (NCATS), 2011)
